The assay in a line: viability loss with induced miR-34 in A549 – imaging, A549 dox-inducible miR-34, nuclei and caspase counts, primary screen (AID 1347080). Further: test concentration not given here. The following applies: A549 miR-34 inducible, Hoechst nuclei count, 48 h; measured here: total cells without miR-34 induction.
`CCCCCCCCCCCCCCCCCCCCCC(=O)NCCO` showed a cell count of 5980.

`C[C@H](N)C(=O)CCCCCC(=O)O` displayed a cell count of 5890.

In turn, `CCCCCCCCCCCC(=O)NC[C@]1(C)CCC[C@]2(C)c3ccc(C(C)C)cc3CC[C@@H]12` returned a cell count of 6370.

`CCCCCCCC/C=C\CCCCCCCC(=O)OCC(O)COP(=O)(O)O` (stereo unspecified) had a cell count of 5140.

Molecule `C/C=C/C[C@@H](C)[C@@H](O)[C@H]1C(=O)N[C@@H](CC)C(=O)N(C)CC(=O)N(C)[C@@H](CC(C)C)C(=O)N[C@@H](C(C)C)C(=O)N(C)[C@@H](CC(C)C)C(=O)N[C@@H](C)C(=O)NC(C)C(=O)N(C)[C@@H](CC(C)C)C(=O)N(C)[C@@H](CC(C)C)C(=O)N(C)[C@@H](C(C)C)C(=O)N1C` (stereo partly specified) came in with a cell count of 2230.

`NCc1cccc2ccncc12` yielded a cell count of 5780.

The molecule `CCCCC[C@](C)(O)/C=C/[C@H]1[C@H](O)CC(=O)[C@@H]1CCCCCCC(=O)O` registered a cell count of 5720.

Molecule `O=C(O)CCCCCCC1C(=O)N(Cc2ccccc2)C(=O)N1NCC(O)C1CCCCC1` (stereo unspecified) displayed a cell count of 6590.

`O=C1O/C(=C/Br)CC[C@@H]1c1cccc2ccccc12` had a cell count of 5790.

Molecule `O=C(O)CCC/C=C\C[C@@H]1[C@@H](/C=C/[C@H](O)CCc2ccccc2)[C@H](O)C[C@@H]1O` had a cell count of 5830.

In turn, `CCCCC/C=C\C/C=C\C/C=C\C/C=C\CCCC(=O)OCC` registered a cell count of 6410.

On to `CCCCCCC(=O)SC[C@H](COP(=O)([O-])OCC[N+](C)(C)C)SC(=O)CCCCCC`, for which the cell count is 6070.

For the molecule `CC(C)OC(=O)CCC/C=C\C[C@@H]1[C@@H](/C=C/[C@@H](O)CCc2ccccc2)[C@H](O)C[C@@H]1O`, the cell count is 5870.

Regarding `CC[C@@H]1/C=C(\C)C[C@H](C)C[C@H](OC)[C@H]2O[C@@](O)(C(=O)C(=O)N3CCCC[C@H]3C(=O)O[C@H](/C(C)=C/[C@@H]3CC[C@@H](O)[C@H](OC)C3)[C@H](C)[C@@H](O)CC1=O)[C@H](C)C[C@@H]2OC`, the cell count came out at 3930.

As for `CCCCC[C@@H](O)/C=C/[C@H]1[C@H](O)CC(=O)[C@@H]1C/C=C\CCCC(=O)O`, the cell count is 6180.

For `CC(=O)OCOC(c1ccc2ccccc2c1)P(=O)(OCOC(C)=O)OCOC(C)=O` (stereo unspecified), the cell count came out at 2860.

Molecule `CCCCC[C@H](O)/C=C/[C@H]1[C@H](O)CC(=O)[C@@H]1CC(=O)CCCCC(=O)O` had a cell count of 6680.

Consider `O=C(O)CCCCCC[C@@H]1[C@@H](CC[C@@H](O)CCc2cccc(C(F)(F)F)c2)[C@H](O)C[C@@H]1O`, for which the cell count is 5440.

`CCCCCCCCCCCCCCCCOC[C@H](COP(=O)([O-])OCC[N+](C)(C)C)OC(=O)CCC` came in with a cell count of 5890.

With `CCCCCCCCCCCCC/C=C/[C@@H](O)[C@H](CO)NC(=O)CCCCC`, the cell count was determined as 5910.

`CCCCC[C@H](O)/C=C/[C@@H]1[C@H](C/C=C\CCCC(=O)NCCO)[C@@H](O)C[C@H]1O` displayed a cell count of 5790.

As to `CCCCCCCCCCCCCCCCCCCCCCCCC(=O)OC`, the cell count came to 6470.

Take `CC#CCC(C)[C@H](O)/C=C/[C@@H]1[C@H]2C/C(=C\CCCC(=O)O)C[C@H]2C[C@H]1O` (stereo partly specified): the cell count was 6220.

As to `CCCCC/C=C\C/C=C\C/C=C\CCCCCCC(=O)OC`, the cell count is 5790.

Take `CCCCCCCCCCCCCCCCSC[C@H](COP(=O)([O-])OCC[N+](C)(C)C)NC(=O)CCCCCCCCCCCCCCC`: the cell count is 6010.

Consider `O=C(O)CCCCCC[C@H]1C(=O)NC(=O)N1CCC(O)C1CCCCC1` (stereo partly specified), for which the cell count came to 5640.

For `CCCC[C@H](C)C[C@H](O)/C=C/[C@H]1[C@H](O)CC(=O)[C@@H]1CCCCC(CC(=O)O)OC` (stereo partly specified), the cell count amounted to 5480.

Regarding `CC(C)CCC[C@@H](C)[C@H]1CC[C@H]2[C@@H]3CC(=O)[C@@]4(O)C[C@@H](O)CC[C@]4(C)[C@H]3CC[C@]12C`, the cell count turned out to be 6000.

The molecule `CC(C)CCCC(C)NC(C)C` (stereo unspecified) returned a cell count of 8670.

Consider `CCCCCCCC/C=C\CCCCCCCCCCCCCC(=O)N[C@@H](CO)[C@H](O)/C=C/CCCCCCCCCCCCC`, for which the cell count stood at 5830.

With `CCCCC[C@@](C)(O)/C=C/[C@H]1[C@H](O)CC(=O)[C@@H]1C/C=C\CCCC(=O)O`, the cell count was 5570.

`CC(C)OC(=O)CCC/C=C\C[C@@H]1[C@@H](/C=C/C(F)(F)COc2ccccc2)[C@H](O)C[C@@H]1O` returned a cell count of 5630.

The molecule `CCCCCCCC/C=C\CCCCCCCC(=O)N[C@@H](CO)C(=O)O` displayed a cell count of 5180.

`CCC(C)(C)C(=O)C(=O)N1CCCC[C@H]1C(=O)O[C@H](CCc1ccc(OC)c(OC)c1)c1cccc(N)c1` came in with a cell count of 6080.

In turn, `O=C(O)CCC/C=C\C[C@@H]1[C@@H](/C=C/[C@@H](O)Cc2ccccc2)[C@H](O)C[C@@H]1O` came in with a cell count of 6260.

Consider `CCCCCCCCCCCCCCCCCC(=O)NCCO`, for which the cell count stood at 6120.

The values are drawn from PubChem BioAssay.
